# According to PubChem BioAssay (Tox21):
# Unmarked numbers belong to inactive results. Results filed as inconclusive are left out. A call without a number means that no potency is given here. The source made the active and inactive calls. Calls follow the shape of the dose curve; as a rule, active = well fitted curve in the direction sought with a large enough effect in the repeat runs; inconclusive = weak or mixed curves; inactive = no such curve, though single readings can be large; an effect the other way counts as inactive or inconclusive.
# How the values were obtained:
# [1] = qHTS RealTime-Glo MT Cell Viability Assay in HepG2 cells - 40 hour (AID 1224870); also: nearly all actives have a fitted effect of over 50% in size
# Method in brief: (§1)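 HepG2 cells (600/well) mixed with RealTime-Glo MT reagent, settled 5 h at 37 C/5% CO2 before compound addition. Nonlytic NanoLuc luminescence from viable-cell prosubstrate reduction read repeatedly during 40 h treatment at 37 C.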
# [2] = A CellTox Green Cytotoxicity Assay to monitor cytotoxicity in HEK293 cells - 40 hour (AID 1224871); also: nearly all actives have a fitted effect of over 45% in size
# Method in brief: (§2)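 HEK293 cells, 600/well, were preincubated 5 hours and then exposed to compounds at 37 C for up to 40 hours. A cell-impermeant cyanine dye staining dead-cell DNA was read by fluorescence at 0, 8, 16, 24, 32 and 40 h time points.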
# [3] = qHTS RealTime-Glo MT Cell Viability Assay in HEK293 cells - 16 hour (AID 1224872); also: top concentration of the series differs between compounds; nearly all actives have a fitted effect of over 50% in size
# Method in brief: (§3)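 Nonlytic real-time viability readout: viable cells convert prosubstrate to NanoLuc substrate, giving luminescence proportional to live cell number. HEK293, 600 cells/well, compound added after 5 h, continuous culture at 37 C.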
# [4] = qHTS RealTime-Glo MT Cell Viability Assay in HepG2 cells - 8 hour (AID 1224873); also: nearly all actives have a fitted effect of over 55% in size
# Method in brief: as §1
# [5] = qHTS RealTime-Glo MT Cell Viability Assay in HEK293 cells - 40 hour (AID 1224874); settings: RealTime-Glo luminescence; max response: stronger effect = lower value; also: nearly all actives have a fitted effect of over 50% in size
# Method in brief: (§4)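 600 cells/well were plated with the nonlytic NanoLuc/prosubstrate reagent, pre-incubated 5 h, then given 23 nL of compound in DMSO. Incubation at 37 C for 40 h, with luminescence from viable-cell-reduced substrate read repeatedly from 0 h.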
# [6] = A CellTox Green Cytotoxicity Assay to monitor cytotoxicity in HEK293 cells - 24 hour (AID 1224875); also: series mostly up to about 77 µM; nearly all actives have a fitted effect of over 45% in size
# Method in brief: as §2
# [7] = A CellTox Green Cytotoxicity Assay to monitor cytotoxicity in HepG2 cells - 16 hour (AID 1224876); also: nearly all actives have a fitted effect of over 45% in size
# Method in brief: (§5)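 HepG2 cells, 600/well, preincubated 5 h with CellTox Green dye, then exposed to Tox21 compounds in DMSO at 37 C for up to 40 h. Dead-cell DNA fluorescence read at the indicated time point.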
# [8] = qHTS RealTime-Glo MT Cell Viability Assay in HepG2 cells - 32 hour (AID 1224877); also: nearly all actives have a fitted effect of over 55% in size
# Method in brief: (§6)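 Luminescence read-out: viable HepG2 cells reduce a prosubstrate to a NanoLuc substrate, giving a signal proportional to live cell number. Reads taken at 0, 8, 16, 24, 32 and 40 h of compound exposure at 37 C.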
# [9] = A CellTox Green Cytotoxicity Assay to monitor cytotoxicity in HepG2 cells - 24 hour (AID 1224878); also: nearly all actives have a fitted effect of over 45% in size
# Method in brief: as §5
# [10] = A CellTox Green Cytotoxicity Assay to monitor cytotoxicity in HepG2 cells - 40 hour (AID 1224879); also: nearly all actives have a fitted effect of over 40% in size; also: potency is read from the fitted curve at half-maximal effect
# Method in brief: as §5
# [11] = qHTS RealTime-Glo MT Cell Viability Assay in HEK293 cells - 0 hour (AID 1224880)
# Method in brief: as §4
# [12] = A CellTox Green Cytotoxicity Assay to monitor cytotoxicity in HEK293 cells - 32 hour (AID 1224881); also: nearly all actives have a fitted effect of over 40% in size
# Method in brief: as §2
# [13] = A CellTox Green Cytotoxicity Assay to monitor cytotoxicity in HepG2 cells - 0 hour (AID 1224882); also: nearly all actives have a fitted effect of over 35% in size
# Method in brief: as §5
# [14] = A CellTox Green Cytotoxicity Assay to monitor cytotoxicity in HEK293 cells - 8 hour (AID 1224884); also: nearly all actives have a fitted effect of over 35% in size
# Method in brief: as §2
# [15] = qHTS RealTime-Glo MT Cell Viability Assay in HepG2 cells - 16 hour (AID 1224885); also: nearly all actives have a fitted effect of over 50% in size
# Method in brief: as §6
# [16] = qHTS RealTime-Glo MT Cell Viability Assay in HEK293 cells - 24 hour (AID 1224886)
# Method in brief: as §3
# [17] = qHTS RealTime-Glo MT Cell Viability Assay in HEK293 cells - 8 hour (AID 1224887)
# Method in brief: as §4
# [18] = A CellTox Green Cytotoxicity Assay to monitor cytotoxicity in HEK293 cells - 16 hour (AID 1224888); also: nearly all actives have a fitted effect of over 35% in size
# Method in brief: as §2
# [19] = qHTS RealTime-Glo MT Cell Viability Assay in HepG2 cells - 0 hour (AID 1224889); also: nearly all actives have a fitted effect of over 50% in size
# Method in brief: as §6
# [20] = A CellTox Green Cytotoxicity Assay to monitor cytotoxicity in HepG2 cells - 32 hour (AID 1224883); also: nearly all actives have a fitted effect of over 50% in size
# Method in brief: as §5
smiles,measurement,setting,value
CCOC(=O)CS,Potency,[1],inactive
same,Potency,[2],inactive
same,Potency,[3],inactive
same,outcome,[4],inactive
same,max response,[5],-5.88%
same,Potency,[6],inactive
same,Potency,[7],inactive
same,Potency,[8],inactive
same,Potency,[9],inactive
same,Potency,[10],inactive
same,outcome,[11],inactive
same,Potency,[12],inactive
same,Potency,[13],inactive
same,Potency,[14],inactive
same,outcome,[15],inactive
same,Potency,[16],inactive
same,Potency,[17],inactive
same,Potency,[18],inactive
same,Potency,[19],inactive
COC(C)CCO (stereo unspecified),Potency,[1],inactive
same,Potency,[2],inactive
same,Potency,[3],inactive
same,outcome,[4],inactive
same,max response,[5],6.13%
same,Potency,[6],inactive
same,Potency,[7],inactive
same,Potency,[8],inactive
same,Potency,[9],inactive
same,Potency,[10],inactive
same,outcome,[11],inactive
same,Potency,[12],inactive
same,Potency,[13],inactive
same,Potency,[20],inactive
same,Potency,[14],inactive
same,outcome,[15],inactive
same,Potency,[16],inactive
same,Potency,[17],inactive
same,Potency,[18],inactive
same,Potency,[19],inactive
C1CSCCS1,Potency,[1],inactive
same,Potency,[2],inactive
same,Potency,[3],inactive
same,outcome,[4],inactive
same,max response,[5],-4.02%
same,Potency,[6],inactive
same,Potency,[7],inactive
same,Potency,[8],inactive
same,Potency,[9],inactive
same,Potency,[10],inactive
same,outcome,[11],inactive
same,Potency,[12],inactive
same,Potency,[13],inactive
same,Potency,[20],inactive
same,Potency,[14],inactive
same,outcome,[15],inactive
same,Potency,[16],inactive
same,Potency,[17],inactive
same,Potency,[18],inactive
same,Potency,[19],inactive
Nc1cccc(S(=O)(=O)O)c1,Potency,[1],inactive
same,Potency,[2],inactive
same,Potency,[3],inactive
same,outcome,[4],inactive
same,max response,[5],3%
same,Potency,[6],inactive
same,Potency,[7],inactive
same,Potency,[8],inactive
same,Potency,[9],inactive
same,Potency,[10],inactive
same,outcome,[11],inactive
same,Potency,[12],inactive
same,Potency,[13],inactive
same,Potency,[20],inactive
same,Potency,[14],inactive
same,outcome,[15],inactive
same,Potency,[16],inactive
same,Potency,[17],inactive
same,Potency,[18],inactive
same,Potency,[19],inactive
CN1C(=O)CC(c2ccccc2)C1=O (stereo unspecified),Potency,[1],inactive
same,Potency,[2],inactive
same,Potency,[3],inactive
same,outcome,[4],inactive
same,max response,[5],11.9%
same,Potency,[6],inactive
same,Potency,[7],inactive
same,Potency,[8],inactive
same,Potency,[9],inactive
same,Potency,[10],inactive
same,outcome,[11],inactive
same,Potency,[12],inactive
same,Potency,[13],inactive
same,Potency,[14],inactive
same,outcome,[15],inactive
same,Potency,[16],inactive
same,Potency,[17],inactive
same,Potency,[18],inactive
same,Potency,[19],inactive
CC1=CC(=O)CC(C)(C)C1=O,Potency,[1],inactive
same,Potency,[2],inactive
same,Potency,[3],inactive
same,outcome,[4],inactive
same,max response,[5],-4.9%
same,Potency,[6],inactive
same,Potency,[7],inactive
same,Potency,[8],inactive
same,Potency,[9],inactive
same,Potency,[10],inactive
same,outcome,[11],inactive
same,Potency,[12],inactive
same,Potency,[13],inactive
same,Potency,[20],inactive
same,Potency,[14],inactive
same,outcome,[15],inactive
same,Potency,[16],inactive
same,Potency,[17],inactive
same,Potency,[18],inactive
same,Potency,[19],inactive
C/C(=N\O)[C@@H](C)NCC(C)(C)CN[C@H](C)/C(C)=N/O,Potency,[1],inactive
same,Potency,[2],inactive
same,Potency,[3],inactive
same,outcome,[4],inactive
same,max response,[5],0.121%
same,Potency,[6],inactive
same,Potency,[7],inactive
same,Potency,[8],inactive
same,Potency,[9],inactive
same,Potency,[10],inactive
same,outcome,[11],inactive
same,Potency,[12],inactive
same,Potency,[13],inactive
same,Potency,[20],inactive
same,Potency,[14],inactive
same,outcome,[15],inactive
same,Potency,[16],inactive
same,Potency,[17],inactive
same,Potency,[18],inactive
same,Potency,[19],inactive
O=c1[nH]c(=O)n([C@H]2C[C@H](O)[C@@H](CO)O2)cc1C(F)(F)F,Potency,[1],inactive
same,Potency,[2],inactive
same,Potency,[3],inactive
same,outcome,[4],inactive
same,max response,[5],-15%
same,Potency,[6],inactive
same,Potency,[7],inactive
same,Potency,[8],inactive
same,Potency,[9],inactive
same,Potency,[10],19 µM (active)
same,outcome,[11],inactive
same,Potency,[12],inactive
same,Potency,[13],inactive
same,Potency,[20],inactive
same,Potency,[14],inactive
same,outcome,[15],inactive
same,Potency,[16],inactive
same,Potency,[17],inactive
same,Potency,[18],inactive
same,Potency,[19],inactive
C[C@@H]1CN(c2c(F)c(F)c3c(=O)c(C(=O)O)cn(C4CC4)c3c2F)C[C@H](C)N1,"activity change, negative = cytotoxic",[1],1.26% [at 15.8 µM]
same,cytotoxicity increase,[2],-4.55% [at 15.8 µM]
same,"activity change, negative = cytotoxicity",[3],0.662% [at 15.8 µM]
same,"viability change, negative = cytotoxic",[4],-4.32% [at 15.8 µM]
same,max response,[5],10.3%
same,activity change,[6],"0.295% [at 15.8 µM, stronger effect = higher value]"
same,cytotoxicity increase,[7],-10.9% [at 15.8 µM]
same,"activity change, negative = cytotoxic",[8],0.371% [at 15.8 µM]
same,cytotoxicity,[9],-13.2% [at 15.8 µM]
same,cytotoxicity increase,[10],-9.16% [at 15.8 µM]
same,"activity change, negative = cytotoxicity",[11],0.0765% [at 15.8 µM]
same,cytotoxicity increase,[12],-0.134% [at 15.8 µM]
same,cytotoxicity,[13],-1.92% [at 15.8 µM]
same,cytotoxicity increase,[20],-14.8% [at 15.8 µM]
same,cytotoxicity increase,[14],-0.256% [at 15.8 µM]
same,"activity change, negative = cytotoxic",[15],-2.02% [at 15.8 µM]
same,"activity change, negative = cytotoxicity",[16],9.9% [at 15.8 µM]
same,"activity change, negative = cytotoxicity",[17],0.326% [at 15.8 µM]
same,"activity change, negative = cytotoxicity",[19],-0.832% [at 15.8 µM]
CCCOCCC,Potency,[1],inactive
same,Potency,[2],inactive
same,Potency,[3],inactive
same,outcome,[4],inactive
same,max response,[5],23.9%
same,Potency,[6],inactive
same,Potency,[7],inactive
same,Potency,[8],inactive
same,Potency,[9],inactive
same,Potency,[10],inactive
same,outcome,[11],inactive
same,Potency,[12],inactive
same,Potency,[13],inactive
same,Potency,[20],inactive
same,Potency,[14],inactive
same,outcome,[15],inactive
same,Potency,[16],inactive
same,Potency,[17],inactive
same,Potency,[18],inactive
same,Potency,[19],inactive
CC(C)(C)c1ccc(OC(=O)c2ccccc2O)cc1,Potency,[1],inactive
same,Potency,[2],inactive
same,Potency,[3],inactive
same,outcome,[4],inactive
same,max response,[5],-15.3%
same,Potency,[6],inactive
same,Potency,[7],inactive
same,Potency,[8],inactive
same,Potency,[9],inactive
same,Potency,[10],inactive
same,outcome,[11],inactive
same,Potency,[12],inactive
same,Potency,[13],inactive
same,Potency,[20],inactive
same,Potency,[14],inactive
same,outcome,[15],inactive
same,Potency,[16],inactive
same,Potency,[17],inactive
same,Potency,[18],inactive
same,Potency,[19],inactive
NCCC(O)(P(=O)(O)O)P(=O)(O)O,Potency,[1],inactive
same,Potency,[2],inactive
same,Potency,[3],inactive
same,outcome,[4],inactive
same,max response,[5],3.89%
same,Potency,[6],inactive
same,Potency,[7],inactive
same,Potency,[8],inactive
same,Potency,[9],inactive
same,Potency,[10],inactive
same,outcome,[11],inactive
same,Potency,[12],inactive
same,Potency,[13],inactive
same,Potency,[20],inactive
same,Potency,[14],inactive
same,outcome,[15],inactive
same,Potency,[16],inactive
same,Potency,[17],inactive
same,Potency,[19],inactive
